Reference: PubChem BioAssay (Tox21)
Calls of active or inactive are those of the source. Calls come from the whole dose curve; as a rule, active = well fitted curve in the direction sought with a large enough effect in the repeat runs; inconclusive = weak or mixed curves; inactive = flat fitted curve, though single readings scatter.

Experiment: qHTS assay to test for compound auto fluorescence at 590 nm (red) in HepG2 cell free culture (AID 720684)
Conditions: cell-free medium autofluorescence, red 540/590 nm; series mostly up to 91.3 µM; fluorescence, % of Rose Bengal: at the top concentration
Outline: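 Rose Bengal sodium served as the reference for red signal. Test compounds were dispensed into serum-containing MEM (10% FBS) without cells, and plates were read at 540/590 nm.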
% is set by controls: 0 for no effect and ±100 for the full control effect.

Row | Compound | fluorescence, % of Rose Bengal
1 | O=C1C(=O)c2ccccc2C(O)=C1C1CCC(c2ccc(Cl)cc2)CC1 (stereo not given) | 0.0009% [at 18.6 µM] (inactive)
2 | COc1ccccc1N1CCN(CC(O)COc2cccc3ccccc23)CC1 (stereo not given) | -0.0026% [at 46 µM] (inactive)
3 | CN1CC(=O)N2[C@H](c3ccc4c(c3)OCO4)c3[nH]c4ccccc4c3C[C@@H]2C1=O | 0.048% [at 46 µM] (inactive)
4 | O=C1c2ccccc2C(=O)C1c1nc2ccccc2c(Br)c1O | 0.0463% (inactive)
5 | N#CCCN(CCO)CCO | -0.307% (inactive)
6 | O=[N+]([O-])c1ccc(O/N=C/c2cc(Br)c(O)c(Br)c2)c([N+](=O)[O-])c1 | -0.179% (inactive)
7 | C/C=C/C=C/C=O | -0.0642% (inactive)
8 | O=c1cc(-c2ccccc2)oc2ccc3ccccc3c12 | -0.272% (inactive)
9 | Nc1nc2ccc([N+](=O)[O-])cc2s1 | -0.284% (inactive)
10 | CCC(C)COC(C)=O (stereo not given) | 0.012% (inactive)
11 | CCOC(=O)OC(C)OC(=O)[C@@H]1N2C(=O)[C@@H](NC(=O)[C@H](N)c3ccccc3)[C@H]2SC1(C)C (stereo not given in full) | 0.701% [at 18.6 µM] (inactive)
12 | Brc1cc(Br)c(Oc2cc(Br)c(Br)cc2Br)cc1Br | -0.0531% [at 46 µM] (inactive)
13 | O=C1Cc2ccccc2N1c1c(Cl)cccc1Cl | -0.186% (inactive)
14 | CC1(C)[C@H](C(=O)O)N2C(=O)C[C@H]2S1(=O)=O | 0.0439% [at 46 µM] (inactive)
15 | Cc1cc(=O)c2c(O)c3c(O)cc(=O)c4c3c3c(cc(O)c1c23)C(C)(C)C=4O | 2.2% [at 46 µM] (inactive)
16 | CCCCC(CC)COP(=O)(O)O (stereo not given) | -0.0089% [at 95.7 µM] (inactive)
17 | c1ccc2sc(SN(C3CCCCC3)C3CCCCC3)nc2c1 | -0.0406% [at 95.7 µM] (inactive)
18 | CCCCCCCCOc1ccc(C(=O)O)cc1 | -0.0167% (inactive)
19 | CCCC(C(=O)OCCN(CC)CC)(c1ccccc1)c1ccccc1 | 0.006% [at 46 µM] (inactive)
20 | C=CCc1ccccc1OCC(O)CNC(C)C (stereo not given) | 0.0437% [at 46 µM] (inactive)
21 | CN(C)CCC=C1c2ccccc2C=Cc2ccccc21 | -0.346% [at 46 µM] (inactive)
22 | N#CCc1ccc(Cl)cc1Cl | 0.0282% (inactive)
23 | O=C(/C=C/c1ccccc1)OCCc1ccccc1 | 0.064% (inactive)
24 | CCOc1ccc(Cc2nccc3cc(OCC)c(OCC)cc23)cc1OCC | 0.0721% [at 18.6 µM] (inactive)
25 | CCCCCCCCC(CCCCCC)C(=O)O (stereo not given) | 0.208% (inactive)
26 | Oc1c(I)cc(I)c2cccnc12 | -0.147% [at 46 µM] (inactive)
27 | CC(=O)NC1(c2cccc(F)c2)CCN(CC[C@@]2(c3ccc(Cl)c(Cl)c3)CN(c3ccccc3)C(=O)CO2)CC1 | 0.0237% (inactive)
28 | CN1C(=O)c2ccccc2C1=O | -0.287% (inactive)
29 | CC(=O)Oc1ccc([N+](=O)[O-])cc1CCl | 0.145% (inactive)
30 | CC(=O)N/N=C/c1ccc([N+](=O)[O-])o1 | 0.0616% [at 46 µM] (inactive)

Experiment: qHTS assay to test for compound auto fluorescence at 460 nm (blue) in HepG2 cell free culture (AID 720685)
Conditions: Cell-free culture medium, blue autofluorescence 405/460 nm; series mostly up to 91.3 µM; fluorescence, % of fluorescent control: at the top concentration
Outline: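 Cell-free plates of MEM plus 10% FBS received 23 nL compound or DMSO vehicle; blue-channel (405/460 nm) intensity scored against triamterene as reference fluorophore.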

Row | Compound | fluorescence, % of fluorescent control
31 | O=C1C(=O)c2ccccc2C(O)=C1C1CCC(c2ccc(Cl)cc2)CC1 (stereo not given) | 0.0263% [at 18.6 µM] (inactive)
32 | COc1ccccc1N1CCN(CC(O)COc2cccc3ccccc23)CC1 (stereo not given) | -0.0361% [at 46 µM] (inactive)
33 | CN1CC(=O)N2[C@H](c3ccc4c(c3)OCO4)c3[nH]c4ccccc4c3C[C@@H]2C1=O | 0.0465% [at 46 µM] (inactive)
34 | O=C1c2ccccc2C(=O)C1c1nc2ccccc2c(Br)c1O | 0.313% (inactive)
35 | N#CCCN(CCO)CCO | 1.19% (inactive)
36 | O=c1cc(-c2ccccc2)oc2ccc3ccccc3c12 | -0.0319% (inactive)
37 | Nc1nc2ccc([N+](=O)[O-])cc2s1 | 1.05% (inactive)
38 | CCOC(=O)OC(C)OC(=O)[C@@H]1N2C(=O)[C@@H](NC(=O)[C@H](N)c3ccccc3)[C@H]2SC1(C)C (stereo not given in full) | 0.443% [at 18.6 µM] (inactive)
39 | Brc1cc(Br)c(Oc2cc(Br)c(Br)cc2Br)cc1Br | -0.0846% [at 46 µM] (inactive)
40 | C[C@@H]1CN(CCCn2c3ccccc3c3ccccc32)C[C@H](C)N1 | -0.158% [at 46 µM] (inactive)
41 | Cc1cc(O)ccc1O | 0.011% (inactive)
42 | CC1(C)[C@H](C(=O)O)N2C(=O)C[C@H]2S1(=O)=O | -0.117% [at 46 µM] (inactive)
43 | Cc1cc(=O)c2c(O)c3c(O)cc(=O)c4c3c3c(cc(O)c1c23)C(C)(C)C=4O | -0.094% [at 46 µM] (inactive)
44 | CCCCC(CC)COP(=O)(O)O (stereo not given) | 0.0576% [at 95.7 µM] (inactive)
45 | c1ccc2sc(SN(C3CCCCC3)C3CCCCC3)nc2c1 | -0.0943% [at 95.7 µM] (inactive)
46 | CCCCCCCCOc1ccc(C(=O)O)cc1 | -0.062% (inactive)
47 | C[C@H]1c2cccc(O)c2C(O)=C2C(=O)[C@]3(O)C(O)=C(C(N)=O)C(=O)[C@@H](N(C)C)[C@@H]3[C@@H](O)[C@@H]21 | 1.43% [at 46 µM] (inactive)
48 | O=C(CCCN1CC=C(n2c(=O)[nH]c3ccccc32)CC1)c1ccc(F)cc1 | -0.0172% [at 46 µM] (inactive)
49 | C=CCc1ccccc1OCC(O)CNC(C)C (stereo not given) | 0.218% [at 46 µM] (inactive)
50 | CN(C)CCC=C1c2ccccc2C=Cc2ccccc21 | -0.0694% [at 46 µM] (inactive)
51 | O=C(/C=C/c1ccccc1)OCCc1ccccc1 | -0.0041% (inactive)
52 | CC(C)(c1ccccc1)c1ccccc1 | -0.0176% (inactive)
53 | CCOc1ccc(Cc2nccc3cc(OCC)c(OCC)cc23)cc1OCC | -0.0254% [at 18.6 µM] (inactive)
54 | CCCCCCCCC(CCCCCC)C(=O)O (stereo not given) | -0.0023% (inactive)
55 | Oc1c(I)cc(I)c2cccnc12 | 0.0389% [at 46 µM] (inactive)
56 | CC(=O)NC1(c2cccc(F)c2)CCN(CC[C@@]2(c3ccc(Cl)c(Cl)c3)CN(c3ccccc3)C(=O)CO2)CC1 | 0.002% (inactive)
57 | CN1C(=O)c2ccccc2C1=O | -0.113% (inactive)
58 | CC(=O)Oc1ccc([N+](=O)[O-])cc1CCl | -0.698% (inactive)
59 | C=C(C)C(=O)OCCOCCOC(=O)C(=C)C | -0.0015% (inactive)
60 | CC(=O)N/N=C/c1ccc([N+](=O)[O-])o1 | 1.32% [at 46 µM] (inactive)
